The subject of the assay is Trichoderma virens ATCC 9645. Put plainly: growth yield (OD600) with compound + IPBC relative to untreated control; higher = less growth inhibition. The following applies: compound concentration: 100 uM, IPBC concentration: 200 ng/ml. The method in brief: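 Trichoderma virens ATCC 9645 spores from 7-day potato dextrose agar plates were suspended in potato dextrose broth at 15,000 spores ml^−1. Aliquots of 100 μl with library compounds at 100 μM final, with or without a co-applied biocide at 200 ng ml^−1, were grown in 96-well plates at 30 °C. OD600 was read at 40 h and 72 h on a BioTek EL800. Growth is expressed relative to the control without either agent, as means of duplicate screens.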

This note sets out measurements from the supplement of paper PMC8007513.

Structures are written as SMILES. Structures can show the parent of a compound that is named as a salt. ± gives the standard error. Among all 1,300 compounds or so, about 130 (10%) showed an effect of 50% or more. This is one part of a sample in which strong results are shown more often than they occur.

Take `CN1CCC2(C)c3cc(O)ccc3N(C)C12` (single isomer, unassigned; (-)) [(-)-Eseroline fumarate salt] + CCCCNC(=O)OCC#CI [3-iodo-2-propynyl butylcarbamate (IPBC)]: the growth yield came out at 85 ± 4.9% (40 h) and 90.6 ± 2.1% (72 h).

Take `Oc1cc(Cl)ccc1Oc1ccc(Cl)cc1Cl` [Triclosan] + CCCCNC(=O)OCC#CI [3-iodo-2-propynyl butylcarbamate (IPBC)]: the growth yield turned out to be 3.02 ± 0.16% (40 h) and 2.2 ± 0.1% (72 h).

With `C#CCN(C)CCCOc1ccc(Cl)cc1Cl` [Clorgyline hydrochloride] + CCCCNC(=O)OCC#CI [3-iodo-2-propynyl butylcarbamate (IPBC)], the growth yield is, setting by setting: (40 h) 60.36 ± 0.32%; (72 h) 87.2 ± 2.2%.

As to `CN1[C@@H]2CC[C@H]1C[C@@H](OC(c1ccccc1)c1ccccc1)C2` [Benztropine mesylate] + CCCCNC(=O)OCC#CI [3-iodo-2-propynyl butylcarbamate (IPBC)], the growth yield (40 h) came out at 84.7 ± 2.1% and the growth yield (72 h) is 96.1 ± 4.4%.

As to `C[C@H](CCC(=O)O)[C@H]1CC[C@H]2[C@@H]3[C@@H](O)C[C@@H]4C[C@H](O)CC[C@]4(C)[C@H]3CC[C@]12C` [Urosiol] + CCCCNC(=O)OCC#CI [3-iodo-2-propynyl butylcarbamate (IPBC)], the growth yield (40 h) came out at 104 ± 12% and the growth yield (72 h) was found to be 99.7 ± 5.1%.

`N[C@@H](C(=O)N[C@@H]1C(=O)N2C(C(=O)O)=C(Cl)CS[C@H]12)c1ccccc1` [Cefaclor hydrate] + CCCCNC(=O)OCC#CI [3-iodo-2-propynyl butylcarbamate (IPBC)]: the growth yield reads like this: (40 h) 92.9 ± 8.1%; (72 h) 96.7 ± 4%.

Regarding `CC[N+](C)(CC)CCC[n+]1c(-c2ccccc2)c2cc(N)ccc2c2ccc(N)cc21` [Propidium iodide] + CCCCNC(=O)OCC#CI [3-iodo-2-propynyl butylcarbamate (IPBC)], the growth yield is, setting by setting: (40 h) 8.1 ± 5.6%; (72 h) 12.7 ± 0.32%.

For `COc1ccc(CN2CCNCC2)c(OC)c1OC` [Trimetazidine dihydrochloride] + CCCCNC(=O)OCC#CI [3-iodo-2-propynyl butylcarbamate (IPBC)], the growth yield (40 h) was found to be 85 ± 2.1% and the growth yield (72 h) came to 91.87 ± 0.42%.

As to `CCCCCN(C)CCC(O)(P(=O)(O)O)P(=O)(O)O` [Ibandronate sodium] + CCCCNC(=O)OCC#CI [3-iodo-2-propynyl butylcarbamate (IPBC)], the growth yield amounted to 87.84 ± 0.48% (40 h) and 96.8 ± 0.94% (72 h).

Regarding `Cc1c(OCC(F)(F)F)ccnc1C[S+]([O-])c1nc2ccccc2[nH]1` (stereo not drawn) [Lansoprazole] + CCCCNC(=O)OCC#CI [3-iodo-2-propynyl butylcarbamate (IPBC)], the growth yield runs as follows: (40 h) 68.1 ± 2.1%; (72 h) 91.87 ± 0.21%.

On to `CC(C)c1c(C(=O)Nc2ccccc2)c(-c2ccccc2)c(-c2ccc(F)cc2)n1CC[C@@H](O)C[C@@H](O)CC(=O)O` [Atorvastatin] + CCCCNC(=O)OCC#CI [3-iodo-2-propynyl butylcarbamate (IPBC)], for which the growth yield (40 h) was found to be 69.3 ± 2.2% and the growth yield (72 h) is 79.5 ± 1.3%.

Consider `CC(C)n1c(/C=C/C(O)CC(O)CC(=O)O)c(-c2ccc(F)cc2)c2ccccc21` (stereo not drawn) [Fluvastatin sodium salt] + CCCCNC(=O)OCC#CI [3-iodo-2-propynyl butylcarbamate (IPBC)], for which the growth yield reads like this: (40 h) 13.8 ± 0.48%; (72 h) 33.9 ± 0.52%.

Consider `O=C(O)C[C@H](O)C[C@H](O)/C=C/c1c(C2CC2)nc2ccccc2c1-c1ccc(F)cc1` [Pitavastatin calcium] + CCCCNC(=O)OCC#CI [3-iodo-2-propynyl butylcarbamate (IPBC)], for which the growth yield (40 h) turned out to be 14 ± 2.2% and the growth yield (72 h) is 39.4 ± 3.4%.

With `C=CC[C@]1(O)CC[C@H]2[C@@H]3CCC4=CC(=O)CCC4=C3C=C[C@@]21C` [Altrenogest] + CCCCNC(=O)OCC#CI [3-iodo-2-propynyl butylcarbamate (IPBC)], the growth yield is, setting by setting: (40 h) 96.6 ± 1.6%; (72 h) 93.8 ± 2.3%.

Regarding `COc1ccc(CCN)cc1OC` [Homoveratrylamine] + CCCCNC(=O)OCC#CI [3-iodo-2-propynyl butylcarbamate (IPBC)], the growth yield (40 h) was 89.3 ± 5.4% and the growth yield (72 h) is 91.1 ± 6.4%.

Regarding `O=P(O)(O)C(O)(Cn1ccnc1)P(=O)(O)O` [Zoledronic acid hydrate] + CCCCNC(=O)OCC#CI [3-iodo-2-propynyl butylcarbamate (IPBC)], the growth yield came to 102 ± 6.3% (40 h) and 105 ± 4.3% (72 h).

`O=C(Cn1ccnc1[N+](=O)[O-])NCCO` [Etanidazole] + CCCCNC(=O)OCC#CI [3-iodo-2-propynyl butylcarbamate (IPBC)]: the growth yield is, setting by setting: (40 h) 91.3 ± 3.3%; (72 h) 92.2 ± 3.9%.

For the compound `COc1cc([S+](C)[O-])ccc1-c1nc2cccnc2[nH]1` (stereo not drawn) [Sulmazole] + CCCCNC(=O)OCC#CI [3-iodo-2-propynyl butylcarbamate (IPBC)], the growth yield by setting is: (40 h) 110 ± 9.8%; (72 h) 107 ± 4.2%.

On to `CO[C@H]1/C=C/O[C@@]2(C)Oc3c(C)c(O)c4c(O)c(c(/C=N/N5CCN(C)CC5)c(O)c4c3C2=O)NC(=O)/C(C)=C\C=C\[C@H](C)[C@H](O)[C@@H](C)[C@@H](O)[C@@H](C)[C@H](OC(C)=O)[C@@H]1C` [Rifampicin] + CCCCNC(=O)OCC#CI [3-iodo-2-propynyl butylcarbamate (IPBC)], for which the growth yield amounted to 89 ± 7% (40 h) and 93.8 ± 3.6% (72 h).

For the compound `Nc1nc(=O)c2nc(CNc3ccc(C(=O)N[C@@H](CCC(=O)O)C(=O)O)cc3)cnc2[nH]1` [Folic acid] + CCCCNC(=O)OCC#CI [3-iodo-2-propynyl butylcarbamate (IPBC)], the growth yield reads like this: (40 h) 84.82 ± 0.32%; (72 h) 91.03 ± 0.84%.

On to `C[C@@H](c1ncncc1F)[C@](O)(Cn1cncn1)c1ccc(F)cc1F` [Voriconazole] + CCCCNC(=O)OCC#CI [3-iodo-2-propynyl butylcarbamate (IPBC)], for which the growth yield was 5.24 ± 0.16% (40 h) and 4.09 ± 0.1% (72 h).

With `OC(Cn1cncn1)(Cn1cncn1)c1ccc(F)cc1F` [Fluconazole] + CCCCNC(=O)OCC#CI [3-iodo-2-propynyl butylcarbamate (IPBC)], the growth yield turned out to be 57.7 ± 5.9% (40 h) and 75.2 ± 8.5% (72 h).

As for `CNC(C)CCC=C(C)C` (stereo not drawn) [Isometheptene mucate] + CCCCNC(=O)OCC#CI [3-iodo-2-propynyl butylcarbamate (IPBC)], the growth yield reads like this: (40 h) 101 ± 16%; (72 h) 101 ± 8.4%.

Consider `CC(O)(CS(=O)(=O)c1ccc(F)cc1)C(=O)Nc1ccc(C#N)c(C(F)(F)F)c1` (stereo not drawn) [Bicalutamide] + CCCCNC(=O)OCC#CI [3-iodo-2-propynyl butylcarbamate (IPBC)], for which the growth yield (40 h) worked out at 94 ± 12% and the growth yield (72 h) turned out to be 97.5 ± 6.5%.
